Reference: the supplement of paper PMC6555819

What was measured:
Experiment in all cases: PBM binding z-score (relative to random genomic background probes); higher = stronger binding; sequences stand for … in GC…GCGATTGACAGCGTAGAATGAAGG
[1] = system: FXR:RXRa (NR concentration 270 nM, RXRa partner concentration 90 nM)
Summary of the method: (§1)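 Each nuclear receptor dimer, without ligand, was incubated for 1 h on custom Agilent 4×180K protein-binding microarrays. Binding was detected with antibodies against each partner (one per run), and scanned fluorescence was regression-normalized. The binding z-scores are referenced to random human genomic background probes.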

[2] = system: LXRa:RXRa (NR concentration 270 nM, RXRa partner concentration 90 nM)
Summary of the method: as §1

[3] = system: LXRa homodimer (NR concentration 270 nM)
Summary of the method: as §1

[4] = system: LXRb:RXRa (NR concentration 270 nM, RXRa partner concentration 90 nM)
Summary of the method: as §1

[5] = system: LXRb homodimer (NR concentration 270 nM)
Summary of the method: as §1

[6] = system: PPARa:RXRa (NR concentration 270 nM, RXRa partner concentration 90 nM)
Summary of the method: as §1

[7] = system: PPARg:RXRa (NR concentration 180 nM, RXRa partner concentration 90 nM)
Summary of the method: as §1

[8] = system: PPARg:RXRa 270nM:90nM, anti-RXR (NR concentration 270 nM, RXRa partner concentration 90 nM)
Summary of the method: as §1

[9] = system: PPARg:RXRa 30nM:10nM, anti-RXR (NR concentration 30 nM, RXRa partner concentration 10 nM)
Summary of the method: as §1

[10] = system: PPARg:RXRa 90nM:30nM, anti-RXR (NR concentration 90 nM, RXRa partner concentration 30 nM)
Summary of the method: as §1

Sequence	PBM binding z-score [1]	PBM binding z-score [2]	PBM binding z-score [3]	PBM binding z-score [4]	PBM binding z-score [5]	PBM binding z-score [6]	PBM binding z-score [7]	PBM binding z-score [8]	PBM binding z-score [9]	PBM binding z-score [10]
TCTCGGATGACACGAAAGGTCAGAGCTCGACATC	2.84	3.68	2.02	3.4	0.368	3.8	1.38	2.75	2.83	2.72
CCTACTGGGCCAAGGTCATAGATCAGTCAAAGCA	2.72	2.93	0.673	2.72	-0.469	4.19	–	4.41	2.23	3.84
GGAACGAGGGCATTCGAGTTGATAGCATGGCGAT	1.35	1.46	-0.481	-0.0953	-0.345	1.38	0.867	0.479	-0.23	-0.0469
CGAACTAGGTCATCAGGACAGTGAAGAGGTTGGA	4.1	2.56	0.124	1.44	-0.279	5	7.71	6.43	4.15	5.72
CCTAGTTGGTCAGGAGGTCACAAACCGGATATGA	3.32	2.85	1.66	3.16	0.659	3.98	3.09	3.7	1.19	2.73
ACTCGGAGGATAAAGGTCAGAGCTACGCCAGTGA	3.3	3.42	1.27	2.83	0.273	4.23	–	6.4	5	6.8
CGAACTAGGTCAACAGGACAGTGAAGAGGTTGGA	3.71	2.37	0.16	1.55	-0.34	4.7	7.52	6.53	4.22	6.18
CCTTACCGGTCAAGGTTATAGCACGGGTGGTACG	1.7	1.88	0.946	1.05	0.381	1.83	0.758	0.908	-0.303	0.282
TCATATAGGTAATAAAGGTGAAAGTCGGCATCTA	1.82	2.15	0.741	1.79	0.336	3.1	–	4.44	4.71	4.65
ATCGAAACGTCGTGAGGTGAGTATACAGAAAGGC	-0.206	-0.348	-0.532	-0.359	-0.538	-0.0386	0.851	-0.286	-0.051	0.0788
CGAACTAGGTCAAATGACAGTGAAAGGCGACGTA	4.96	3.06	0.264	2.29	0.271	5.2	8.2	6.78	5.35	7.38
CTAACTAGGTCAAGGTCAAAGTCGGTTTGTGCCA	6.55	5.3	4.54	4.54	1.41	6.04	–	7.82	7.09	8.36
CGAACTAGGTCACCAGGACAGGGAAGAGGTTGGA	4.04	2.49	-0.0204	1.64	-0.262	5.11	8.73	6.89	4.68	6.72
CGAACTAGGTAAAAGGACAGTGAAAGGCGACGTA	-0.23	-0.378	-0.301	-0.371	-0.583	3.16	5.26	6.57	5.66	7.51
AGTCAAAGGTCAGGACGAGGTAACGTAAAGCACG	7.52	5.96	0.926	4.9	1.48	6.17	8.88	7.95	4.99	7.2
ATATGTAAGTTAGGGTCATTCAGAAAGTAGGGAA	4.8	4.5	1.55	4.13	1.31	4.91	2.88	3.41	1.15	2.64
CAAACTAGGTCAAAGGTCAAAGACGAGCCAACCA	8.68	7.43	5.15	7.3	2.82	7.71	–	11.5	15.4	14.3
CAAAGTAGGTCACCGGAAGGTCAAAGTCCGCATG	6.09	6.41	5.29	5.63	1.43	6.43	–	8.21	6.7	8.45
ATATGTAGGTTAGGGTGATTCAGAAAGTAGGGAA	1.37	1.32	0.569	1.83	1.47	3.62	5.4	4.45	2.06	3.62
CCGACTGGGGCAAAGGTTACGATACTCAGTACGA	1.82	1.6	-0.076	2	-1.04	5.62	–	9.56	9.53	11.7
CAAACTAGGTCAAAGGTCAAGGTCGAGCCAACCA	8.28	7.09	5.12	6.8	2.23	7.68	–	11.5	15.3	14.1
ATCGAACGGTCGAGGTGAGTATAGAGAAAGGGAA	-0.0198	-0.0653	-0.353	-0.34	-0.587	0.105	–	-0.114	-0.342	-0.333
TCATATAGGTTAAAGGTGAAAGTCGGTGTGGTAA	4.54	4.09	0.882	3.59	0.683	6.28	–	9.55	10.5	11.5
GATACAGGGTGAGCTAGAGGCCAGAGTATGGAAA	-0.454	-0.464	-0.638	-0.678	-1.4	0.23	–	-0.0418	-0.29	-0.422
CAAACTAGGTCACGAAAGGTCAAAGTTGAATGAC	7.31	8.11	8.31	7.43	2.68	6.6	–	8.55	7.45	8.74
